This is an account of results in PubChem BioAssay (NCI).

Each structure is given as a SMILES string. This is part of a sample that, as a whole, favours compounds with a hit. Of some 79,000 tested, about 15% had one in any assay. A number with no mark means an inactive call. Activity calls are given as the source filed them. Rule as the data show it: active = growth inhibition above about 70%; inactive = the rest.

Assay [1] is described as follows: NCI Yeast Anticancer Drug Screen. Data for the rad50 strain (AID 155).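 Also: 0% = growth of vehicle-only cultures of the same strain.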 The note with it: S. cerevisiae rad50 strain growth inhibition, stronger effect = higher value. Put shortly:
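A DNA repair-deficient yeast mutant serves as the test organism; compound-induced growth inhibition is calculated against vehicle-treated cells.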

Assay [2] is described as follows: NCI Yeast Anticancer Drug Screen. Data for the mec2-1 strain (AID 157). The following applies: S. cerevisiae mec2-1 strain, stronger effect = higher value. A digest of the protocol: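 Readout is yeast growth inhibition, normalised to vehicle-treated controls, in the mec2-1 strain exposed to compound.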
Assay [3] is described as follows: NCI Yeast Anticancer Drug Screen. Data for the sgs1 mgt1 strain (AID 161).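 Also: 0% = growth of cultures given vehicle only.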 The following applies: S. cerevisiae sgs1 mgt1 strain, stronger effect = higher value. A digest of the protocol: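 Growth of a repair-deficient yeast mutant was monitored after compound treatment and expressed as inhibition relative to vehicle-treated cultures.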
Assay [4] is described as follows: NCI Yeast Anticancer Drug Screen. Data for the cln2 rad14 strain (AID 165).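 Also: 0% = growth equal to vehicle treated cultures.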 The note with it: S. cerevisiae cln2 rad14 strain, stronger effect = higher value. A digest of the protocol: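 Relative to vehicle controls, growth inhibition of compound-treated cln2 rad14 yeast was recorded.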
A short description of assay [5]: NCI Yeast Anticancer Drug Screen. Data for the bub3 strain (AID 167). The note with it: S. cerevisiae bub3 mutant strain, stronger effect = higher value. A digest of the protocol:
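Inhibition values come from growth of compound-treated mutant yeast normalised to vehicle-treated controls.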

Assay [6] is described as follows: NCI Yeast Anticancer Drug Screen. Data for the mlh1 rad18 strain (AID 175). The note with it: S. cerevisiae mlh1 rad18 strain growth inhibition, stronger effect = higher value. Put shortly:
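Test agents were incubated with a yeast strain of defined genotype (DNA damage repair defect). Inhibition of growth was derived by comparison with vehicle-exposed cultures.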

The mark [7] stands for this setting: at 5.0 µM (retest, dose inferred, filed as 0.5).
Where [8] appears, read: at 50.0 µM (retest, dose inferred, filed as 5.0).

With `CC1(Br)Cc2ccccc2C1=O` (stereo not given), the growth inhibition is 3% in assay [1] (setting [7]); 43% in assay [1] (setting [8]); -2.2% in assay [1] (at 50.0 µM); 4% in assay [2] (setting [7]); 33% in assay [2] (setting [8]); 37.2% in assay [2] (at 50.0 µM). In addition, the growth inhibition in assay [3] (setting [7]) was 2%; in assay [3] (setting [8]), 31%; in assay [3] (at 50.0 µM) it was 42.3%; in assay [4] (setting [7]), 1%; in assay [4] (setting [8]), 16%; in assay [4] (at 50.0 µM), -35%. Moreover, the growth inhibition in assay [5] (setting [7]) is -2%; in assay [5] (setting [8]), 36%; in assay [5] (at 50.0 µM), 70% (active); in assay [6] (setting [7]) it was 4%; in assay [6] (setting [8]), 34%; in assay [6] (at 50.0 µM), 20.4%.
Take `OC(c1ccccc1)(c1ccccc1)c1ccccn1`: the growth inhibition in assay [1] (setting [7]) is -6%; in assay [1] (setting [8]), -9%; in assay [1] (at 50.0 µM) it was 4.55%; in assay [2] (setting [7]) it was -14%; in assay [2] (setting [8]), 2%; in assay [2] (at 50.0 µM) it was 53.4%. The growth inhibition is -5% in assay [3] (setting [7]); 5% in assay [3] (setting [8]); 9.4% in assay [3] (at 50.0 µM); -6% in assay [4] (setting [7]); 5% in assay [4] (setting [8]); 2.7% in assay [4] (at 50.0 µM). Moreover, the growth inhibition in assay [5] (setting [7]) is -3%; in assay [5] (setting [8]) it was 3%; in assay [5] (at 50.0 µM), 13.8%; in assay [6] (setting [7]), -21%; in assay [6] (setting [8]), -5%; in assay [6] (at 50.0 µM), -6.2%.
On to `COC(=O)[CH2][Sn]([CH2]C(=O)OC)([CH]1CCCCC1)[CH]1CCCCC1`, for which the growth inhibition was 3% in assay [1] (setting [7]); 65% in assay [1] (setting [8]); 98.4% (active) in assay [1] (at 50.0 µM); -3% in assay [2] (setting [7]); 45% in assay [2] (setting [8]); 97.2% (active) in assay [2] (at 50.0 µM). Moreover, the growth inhibition in assay [3] (setting [7]) is 2%; in assay [3] (setting [8]), 69%; in assay [3] (at 50.0 µM) it was 99.2% (active); in assay [4] (setting [7]), 5%; in assay [4] (setting [8]), 33%; in assay [4] (at 50.0 µM) it was 98% (active). The growth inhibition is 1% in assay [5] (setting [7]); 59% in assay [5] (setting [8]); 97.2% (active) in assay [5] (at 50.0 µM); 2% in assay [6] (setting [7]); 48% in assay [6] (setting [8]); 98.5% (active) in assay [6] (at 50.0 µM).
`Cc1cc(N(CCCl)CCCl)ccc1C=Nc1ccc(-c2csc(Cc3ccccc3)n2)c(Cl)c1`: the growth inhibition in assay [1] (setting [7]) was 5%; in assay [1] (setting [8]), 89% (active); in assay [1] (at 50.0 µM), 92.7% (active); in assay [2] (setting [7]) it was -7%; in assay [2] (setting [8]) it was 96% (active); in assay [2] (at 50.0 µM), 94.5% (active). The growth inhibition in assay [3] (setting [7]) was 2%; in assay [3] (setting [8]), 97% (active); in assay [3] (at 50.0 µM) it was 94.2% (active); in assay [4] (setting [7]) it was -18%; in assay [4] (setting [8]), 91% (active); in assay [4] (at 50.0 µM), 91.1% (active). Moreover, the growth inhibition in assay [5] (setting [7]) is 6%; in assay [5] (setting [8]), 94% (active); in assay [5] (at 50.0 µM) it was 89.2% (active); in assay [6] (setting [7]), -17%; in assay [6] (setting [8]), 94% (active); in assay [6] (at 50.0 µM) it was 93.7% (active).
In the case of `N#CCC[CH2][Sn]([Br])([Br])[c]1ccccc1`, the growth inhibition in assay [1] (setting [7]) is 3%; in assay [1] (setting [8]), 72% (active); in assay [1] (at 50.0 µM), 43.9%; in assay [2] (setting [7]) it was 23%; in assay [2] (setting [8]), 22%; in assay [2] (at 50.0 µM) it was 80.1% (active). The growth inhibition in assay [3] (setting [7]) is 49%; in assay [3] (setting [8]), 49%; in assay [3] (at 50.0 µM), 6%; in assay [4] (setting [7]), 2%; in assay [4] (setting [8]), 11%; in assay [4] (at 50.0 µM), 34.5%. The growth inhibition in assay [5] (setting [7]) is -6%; in assay [5] (setting [8]), 18%; in assay [5] (at 50.0 µM) it was 89.4% (active); in assay [6] (setting [7]), 8%; in assay [6] (setting [8]) it was 58%; in assay [6] (at 50.0 µM), 36.5%.
Turning to `O=[N+]([O-])/C=C\c1ccccc1`, the growth inhibition in assay [1] (setting [7]) is 65%; in assay [1] (setting [8]), 99% (active); in assay [1] (at 50.0 µM), 92.8% (active); in assay [2] (setting [7]), 17%; in assay [2] (setting [8]) it was 99% (active); in assay [2] (at 50.0 µM) it was 95.2% (active). The growth inhibition in assay [3] (setting [7]) is 20%; in assay [3] (setting [8]), 99% (active); in assay [3] (at 50.0 µM), 91.8% (active); in assay [4] (setting [7]) it was 14%; in assay [4] (setting [8]) it was 99% (active); in assay [4] (at 50.0 µM), 82.7% (active). For the same compound, the growth inhibition in assay [5] (setting [7]) was 39%; in assay [5] (setting [8]), 99% (active); in assay [5] (at 50.0 µM), 97% (active); in assay [6] (setting [7]), 26%; in assay [6] (setting [8]), 99% (active); in assay [6] (at 50.0 µM) it was 79% (active).
Turning to `O=[N+]([O-])C=C([SH2+])[SH2+].O=[N+]([O-])C=C([SH2+])[SH2+].[Ni+2].c1ccc(C[P+](c2ccccc2)(c2ccccc2)c2ccccc2)cc1`, the growth inhibition in assay [1] (setting [7]) is 3%; in assay [1] (setting [8]), 44%; in assay [1] (at 50.0 µM), 93.5% (active); in assay [2] (setting [7]) it was 7%; in assay [2] (setting [8]) it was 72% (active); in assay [2] (at 50.0 µM), 97.7% (active). For the same compound, the growth inhibition in assay [3] (setting [7]) was 5%; in assay [3] (setting [8]), 52%; in assay [3] (at 50.0 µM), 96.7% (active); in assay [4] (setting [7]), -7%; in assay [4] (setting [8]), 19%; in assay [4] (at 50.0 µM), 87.8% (active). Besides, the growth inhibition in assay [5] (setting [7]) is -1%; in assay [5] (setting [8]), 47%; in assay [5] (at 50.0 µM) it was 96.2% (active); in assay [6] (setting [7]) it was 26%; in assay [6] (setting [8]), 83% (active); in assay [6] (at 50.0 µM) it was 93.3% (active).
Regarding `CC(C)CC(C)(c1ccc(O)cc1)c1ccc(O)cc1`, the growth inhibition in assay [1] (setting [7]) is 81% (active); in assay [1] (setting [8]) it was 98% (active); in assay [1] (at 50.0 µM) it was 92% (active); in assay [2] (setting [7]), 78% (active); in assay [2] (setting [8]) it was 99% (active); in assay [2] (at 50.0 µM) it was 93.5% (active). Also, the growth inhibition in assay [3] (setting [7]) is 99% (active); in assay [3] (setting [8]), 99% (active); in assay [3] (at 50.0 µM), 93.8% (active); in assay [4] (setting [7]), 80% (active); in assay [4] (setting [8]), 99% (active); in assay [4] (at 50.0 µM) it was 92.6% (active). Besides, the growth inhibition in assay [5] (setting [7]) is 98% (active); in assay [5] (setting [8]), 99% (active); in assay [5] (at 50.0 µM), 92.2% (active); in assay [6] (setting [7]) it was 68%; in assay [6] (setting [8]), 99% (active); in assay [6] (at 50.0 µM), 92.3% (active).
Turning to `CC(=O)[C-](Cl)C(C)=O.CC(=O)[C-](Cl)C(C)=O.CC(=O)[C-](Cl)C(C)=O.[Ru+3]`, the growth inhibition is 16% in assay [1] (setting [7]); 98% (active) in assay [1] (setting [8]); 34.6% in assay [1] (at 50.0 µM); 15% in assay [2] (setting [7]); 99% (active) in assay [2] (setting [8]); 84.8% (active) in assay [2] (at 50.0 µM). For the same compound, the growth inhibition was 16% in assay [3] (setting [7]); 99% (active) in assay [3] (setting [8]); 53.8% in assay [3] (at 50.0 µM); 8% in assay [4] (setting [7]); 99% (active) in assay [4] (setting [8]); -1.7% in assay [4] (at 50.0 µM). The growth inhibition in assay [5] (setting [7]) is -1%; in assay [5] (setting [8]) it was 99% (active); in assay [5] (at 50.0 µM), -17.4%; in assay [6] (setting [7]), 6%; in assay [6] (setting [8]) it was 99% (active); in assay [6] (at 50.0 µM), 76.8% (active).
As for `CC1(CO)C(O)CCC2(C)C1CCC1CC3CC12CCC3(O)CO` (stereo not given), the growth inhibition was 4% in assay [1] (setting [7]); 87% (active) in assay [1] (setting [8]); -3.35% in assay [1] (at 50.0 µM); 65% in assay [2] (setting [7]); 99% (active) in assay [2] (setting [8]); -18.8% in assay [2] (at 50.0 µM). Also, the growth inhibition in assay [3] (setting [7]) was 1%; in assay [3] (setting [8]), 80% (active); in assay [3] (at 50.0 µM), 19.1%; in assay [4] (setting [7]), -13%; in assay [4] (setting [8]), 68%; in assay [4] (at 50.0 µM), -0.7%. Also, the growth inhibition was -27% in assay [5] (setting [7]); 77% (active) in assay [5] (setting [8]); -10% in assay [5] (at 50.0 µM); 14% in assay [6] (setting [7]); 91% (active) in assay [6] (setting [8]); 3.7% in assay [6] (at 50.0 µM).
